From PubChem BioAssay AID624202 (National Center for Advancing Translational Sciences (NCATS), 2012) come the findings set out here.

Screen size: about 380,000 compounds; about 4,000 (1.1%) were called active. Inconclusive results (about 3%) are left out. Shown is part of a subset that was picked to be rich in actives. Values without a mark were called inactive. Calls come from the whole dose curve; as a rule, active = well fitted activation curve with a large enough effect; inconclusive = small, poorly fitted or top-dose-only effect; inactive = no such curve, though single readings can be large or run the other way.
Potency is the fitted concentration of half-maximal effect.

This test in a line: qHTS Assay to Identify Small Molecule Activators of BRCA1 Expression. Note: nearly all actives have a fitted effect of over 80% in size. The note with it: MCF7-BRCA1-FFLuc reporter, luminescence, 48 h; series mostly up to 46.1 µM; activation: at the top concentration. The procedure, abridged: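 Luminescence from a BRCA1-driven firefly luciferase in MCF7 cells was the read-out, taken 15 min after substrate addition following 48 h compound exposure at 37 °C. Data were normalized to a 10 microM genistein control and DMSO vehicle.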
A general note: In qHTS, concentration-response curves come from the screen itself.
In the case of `CCOC(=O)c1ccc(NC(=O)C2CC(=O)NC(=Nc3ccc(C)c(C)c3)S2)cc1` (stereo not drawn), the “activation” value is 2.36%.

As for `COc1cccc(N2CCN(S(=O)(=O)c3cc(Br)cc4c3N(C(=O)C3CC3)CC4)CC2)c1`, the “activation” value is 3.39%.

As for `S=C(Nc1ccc2c(c1)OCO2)N1CCCC1`, the “activation” value is 56.2%.

Consider `COc1ccc(NC(=O)c2ccc3nc(C(C)C)oc3c2)cc1OC`, for which the “activation” value was 43.9%.

`COc1ccc(CCNC(=O)CCc2c(C)nc3c(c(C)nn3-c3ccc(C)c(C)c3)c2C)c(OC)c1OC`: the “activation” value was 5.62%.

Take `COc1ccc(/C=C/c2ccccn2)cc1OC`: the “activation” value was 2.23%.

As to `O=C(CSCc1cccs1)N1CCCC1`, the Potency is 12.6 µM (active).

As to `CSCCNC(=O)c1ccc2nc(Cc3ccccc3F)oc2c1`, the Potency was 12.6 µM (active).

As for `O=c1c(-c2ccccc2)coc2cc(O)ccc12`, the Potency was 12.6 µM (active).

As to `CCCNC(=O)C1CC(=O)N(c2ccc(OCc3ccccc3)cc2)C1` (stereo not drawn), the Potency was 3.16 µM (active).

Regarding `CCOc1ccc(NC(=O)CSc2nnc3c(n2)[nH]c2ccc(S(=O)(=O)N4CCOCC4)cc23)cc1`, the “activation” value was 8.86%.

Regarding `Cc1cc2oc3ccc(NCCC4CCCN4C)cc3c(=O)c2cc1C` (stereo not drawn), the “activation” value was -78%.

For `CC(C)c1ccc(NC(=O)CN(C)S(=O)(=O)c2ccc3c(c2)c(=O)n(C)c(=O)n3C)cc1`, the “activation” value was 6.46%.

In the case of `O=C(CCn1c(=O)c2ccccc2n(Cc2ccc(Cl)cc2)c1=O)NCc1ccc2c(c1)OCO2`, the “activation” value was 6.66%.

As for `Cc1oc2c(c1C(=O)Nc1ccc(F)c(F)c1)C1=NCCN1C=N2`, the “activation” value was -27.6%.

For the compound `Cc1ccn(-c2cccc(-n3ccc(C)n3)n2)n1`, the Potency was 12.6 µM (active).

Consider `COc1ccc(C(=O)CSc2nnnn2C)c(OC)c1`, for which the “activation” value is -6.19%.

On to `O=C(NCCOc1ccccc1Cl)C(=O)Nc1ccccc1`, for which the “activation” value is -41.6%.

For the compound `Cc1ccccc1-c1nc(CS(=O)(=O)CC(=O)Nc2cc(Cl)cc(Cl)c2)c(C)o1`, the “activation” value was -32.8%.

For the compound `CCCCCn1c(=O)[nH]c2cc(C(=O)NCCN(C)CCCC)ccc2c1=O`, the “activation” value is -3.6%.

As for `O=C(COC(=O)c1ccco1)Nc1ccc(Cl)cn1`, the “activation” value is -5.28%.

`Cc1ccc(C)c(N2CCN(C(=O)CN3C(=O)COc4ccc(S(=O)(=O)N5CCCCCC5)cc43)CC2)c1`: the “activation” value was -8.26%.

`O=C(CSc1ncc(S(=O)(=O)c2ccc(Br)cc2)c(=O)[nH]1)Nc1ccc2c(c1)OCCO2`: the “activation” value was 15.7%.

Turning to `CCn1c(CNC(=O)C23CC4CC(CC(C4)C2)C3)nnc1SCC(=O)Nc1ccc(OC)cc1`, the “activation” value is 22%.

With `Fc1cccc(Cl)c1CSc1ccc(-c2ccco2)nn1`, the Potency is 3.55 µM (active).

For the compound `CCn1c(SCC(=O)Nc2sc(C)c(C)c2C#N)nnc1C1CC1`, the “activation” value is 4.48%.

In the case of `COc1ccc(N(CC(=O)NCCc2ccc(Cl)cc2)S(=O)(=O)c2c(C)nn(C)c2C)cc1`, the “activation” value was -29.5%.

For the compound `Cc1ccc(C(=O)Nc2nc3ccc(Cl)cc3s2)o1`, the Potency was 0.891 µM (active).

On to `Cc1cccc(N2CCN(C(=O)c3oc(=O)c4ccccc4c3-c3ccccc3)CC2)c1C`, for which the “activation” value was -3.27%.

For `CSc1n[nH]c(-c2ccco2)n1`, the “activation” value was 5.48%.

In the case of `CCCNC(=O)c1ccc(Cn2c(SCC(N)=O)nc3ccccc3c2=O)cc1`, the “activation” value is -8.15%.

With `Cc1cc2nc(SCCN3CCOCC3)[nH]c2cc1C`, the Potency was 4.47 µM (active).

In the case of `CC1CCN(C2=NC(=O)/C(=C/c3cn[nH]c3-c3ccccc3)S2)CC1`, the “activation” value is 15.9%.

In the case of `CCc1nnc(NC(=O)C2CCCN2S(=O)(=O)c2ccccc2)s1` (stereo not drawn), the “activation” value is 1.72%.

On to `Cc1cc2c(cc1C)C(c1cccc(OC(C)C)c1)CC(=O)N2` (stereo not drawn), for which the “activation” value is -12.9%.

As for `Cn1c(=O)c2c(-c3ccccc3Br)n(Cc3ccccc3)cc2n(C)c1=O`, the “activation” value is -2.04%.

In the case of `COc1ccccc1CNCc1ccc(C(=O)O)s1`, the “activation” value is -0.687%.

For the compound `CCCCCCC1(C)NC(c2ccc3c(c2)OCO3)=CC(c2ccccc2O)N1` (stereo not drawn), the “activation” value is -23.1%.

On to `Cc1cccc(OCC(=O)OCC(=O)Nc2ccc(Cl)cn2)c1`, for which the “activation” value is -9.48%.

For the compound `CC(C)CNC(=S)NC(=O)c1ccc(Cl)cc1`, the Potency was 10 µM (active).

Regarding `CCc1ccc(CNCc2c(C(=O)O)n(Cc3ccc(F)cc3Cl)c3cc(OC)ccc23)cc1`, the “activation” value is -23.5%.

Regarding `c1ccc(-c2c[nH]c(-c3ccccc3)c2)cc1`, the “activation” value is 41.4%.

Take `Cc1cc(NC(=O)CC(C)C)cc(-c2nc3ncccc3o2)c1O`: the “activation” value is -5.81%.

Take `CS(=O)(=O)c1ccc(C(=O)NNC(=O)c2cccs2)cc1`: the “activation” value is 1.26%.

Take `O=C(Nc1ccc(C(=O)NCc2ccccc2Cl)cc1)C1=CSCCO1`: the Potency is 11.2 µM (active).

On to `Nc1nc(COC(=O)CCC(=O)c2ccc(Cl)cc2)nc(Nc2ccccc2)n1`, for which the “activation” value is 0.774%.

`CC(C)c1ccc(OCC(O)CN2CCN(c3ccccn3)CC2)cc1` (stereo not drawn): the “activation” value was 2.11%.

With `CC(NC(=S)Nc1ccc(OC(F)F)cc1)c1ccc(F)cc1` (stereo not drawn), the “activation” value is -27.5%.

As for `CCOc1ccc(CCNC(=O)c2csc3c2CCCCC3)cc1`, the “activation” value is -1.32%.

On to `CC(C)c1ccc(NC(=O)Cn2ncc3ccccc32)cc1`, for which the Potency is 10 µM (active).

Regarding `CCc1nnc(NC(=O)[C@@H](NC(=O)c2cccc(C)c2)C(C)C)s1`, the “activation” value is -10.7%.

Take `CCOC(=O)c1c(C)[nH]c(C)c1S(=O)(=O)N1CCC(C(=O)Nc2ccc(C)c(Cl)c2)CC1`: the “activation” value was -39.2%.

Take `N#Cc1ccccc1NC(=O)c1ccc2c(c1)OCO2`: the Potency was 3.16 µM (active).

Regarding `CC(C)C(=O)Nc1nnc(Sc2ccc(N(C)C)cc2)s1`, the “activation” value is -16.1%.

Turning to `CSc1ccc(/C=C/C(=O)NC23CC4CC(CC(C4)C2)C3)cc1`, the Potency is 11.2 µM (active).

Consider `OC(c1ccccc1)(c1ccccc1)C1CCN(CCCOc2ccccc2)CC1`, for which the “activation” value is -6.13%.

Take `Cc1ccc(CN(C(=O)c2ccccc2[N+](=O)[O-])c2ccccn2)cc1`: the “activation” value is 0%.

Consider `O=C(/C=C/c1ccc(N2CCOCC2)cc1)c1ccccc1`, for which the Potency is 3.16 µM (active).

On to `C(=Nc1ccc(/C=C/c2ccnc3ccccc23)cc1)Nc1ccc(/C=C/c2ccnc3ccccc23)cc1`, for which the “activation” value was -8.64%.

Turning to `CCCCOc1ccc(C(=O)NO)cc1`, the “activation” value was -15.2%.

Consider `O=C(CN1CCCCCC1)Nc1ccc(Cl)cc1F`, for which the “activation” value was -8.5%.

Turning to `CC1=C(C(=O)Nc2ccccc2)C(c2ccc(C)cc2)n2nc(SCc3ccccc3C)nc2N1` (stereo not drawn), the “activation” value was 34.1%.

Regarding `O=C(CC(=O)c1cccnc1)c1ccccc1`, the “activation” value was -40.2%.

For the compound `CCn1c(=O)c2cc(C(=O)NCCc3ccc(Cl)cc3)sc2c2ccccc21`, the “activation” value is -7.3%.

As for `COc1cccc(CNC(=O)c2ccc3c(Cl)c4c(nc3c2)CCCC4)c1`, the “activation” value is 10.5%.

For `CC(C)CNC(=S)NNC(=O)c1ccccc1OC(F)F`, the “activation” value is -0.636%.

With `CN(c1ccccc1)S(=O)(=O)c1ccc(C(=O)NCCc2ccccc2)cc1`, the “activation” value is 95.3%.

As for `Cc1ccccc1CN1CCC(CNC(=O)c2c(C)oc3ncnc(N4CCCCC4)c23)CC1`, the “activation” value was 0%.
